Shown are actives, neighbours in structure and some others; about 1.4% of the full set was active somewhere.
Giardia FBPA inh: qHTS Assay for Inhibitors of Fructose-1,6-bisphosphate Aldolase from Giardia Lamblia; Potency, µM (highest dose often 59.6 µM), inactives show at the highest dose activity, negative = inhibition, actives largely listed as inhibitors; purified Giardia FBPA; hit rate 0.71% among 290,000; AID 2451, 2010; A8B2U2; note: potency is the fitted concentration of half-maximal effect; % is set by controls: 0 for no effect and ±100 for the full control effect; nearly all actives have a fitted effect of over 55% in size
Target sequence (A8B2U2 whole entry, looked up): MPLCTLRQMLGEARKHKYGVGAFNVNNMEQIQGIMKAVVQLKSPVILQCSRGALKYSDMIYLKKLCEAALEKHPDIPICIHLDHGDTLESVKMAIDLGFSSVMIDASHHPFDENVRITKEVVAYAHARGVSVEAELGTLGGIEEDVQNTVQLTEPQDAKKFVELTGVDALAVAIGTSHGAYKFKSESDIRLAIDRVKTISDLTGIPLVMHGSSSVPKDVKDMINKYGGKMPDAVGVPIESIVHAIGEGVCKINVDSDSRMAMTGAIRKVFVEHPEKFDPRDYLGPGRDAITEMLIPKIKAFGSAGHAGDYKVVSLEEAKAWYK
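40 nM FBPA preincubated 10 min at RT with compound (up to 57.5 uM final), then substrate plus GAPDH/TPI/NAD/arsenate coupling and diaphorase/resazurin added. Fluorescence read after 20 min at RT, 525/598 nm.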
NS1 function inh: qHTS Assay for Inhibitors of Influenza NS1 Protein Function; hit rate 0.4% among 270,000; AID 2326, 2010; Potency, µM (series often up to 46.1 µM), inactives show top-dose activity, positive = more growth; calls by dose curve; note: potency is the fitted concentration of half-maximal effect; actives are rising curves; nearly all actives have a fitted effect of over 50% in size
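S. cerevisiae expressing influenza A NS1, grown in glucose, washed, then diluted 1:100 into pH 6.0 -URA galactose medium with 23 nl compound. Growth recovery read as OD600; NS1-free strain serves as control.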
AmpC inh no detg: qHTS Inhibitors of AmpC Beta-Lactamase (assay without detergent); P00811; Potency, µM (series often up to 57.1 µM), inactives show at the top dose activity change, negative = inhibition, most hits filed as inhibitors; hit rate 0.52% among 330,000; AID 485341, 2010; AmpC nitrocefin hydrolysis, absorbance 480 nm, 0.0001% Triton;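 note: potency is the fitted concentration of half-maximal effect; plate controls were no compound for no effect and no enzyme for full effect; nearly all actives have a fitted effect of over 20% in size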
Target sequence (P00811 whole entry, looked up): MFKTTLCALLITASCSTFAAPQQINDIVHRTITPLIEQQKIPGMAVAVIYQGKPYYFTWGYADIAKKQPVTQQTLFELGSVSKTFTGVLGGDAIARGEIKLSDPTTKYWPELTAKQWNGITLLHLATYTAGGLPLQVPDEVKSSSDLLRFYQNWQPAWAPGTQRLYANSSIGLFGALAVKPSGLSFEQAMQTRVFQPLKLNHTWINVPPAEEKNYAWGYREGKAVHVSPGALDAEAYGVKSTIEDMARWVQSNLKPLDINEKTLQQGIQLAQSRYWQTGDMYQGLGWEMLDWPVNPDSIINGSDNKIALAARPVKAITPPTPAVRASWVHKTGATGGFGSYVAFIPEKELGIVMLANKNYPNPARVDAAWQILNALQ
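AmpC (5.3 nM in the dispensed reagent) in 20 mM phosphate pH 7.0 with 0.01% (detergent screen) or 0.0001% Triton X-100 was preincubated with compounds for 15 min at room temperature. Nitrocefin was then added from an 800 uM solution, and hydrolysis was followed at 480 nm.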
AmpC detergent: qHTS Inhibitors of AmpC Beta-Lactamase (assay with detergent) | Potency, µM (series often up to 114 µM), for inactives: at the top dose activity change, negative = inhibition, actives largely listed as inhibitors | AmpC hydrolysis of nitrocefin, absorbance 480 nm, 0.01% Triton | hit rate 0.041% among 370,000 | P00811;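 note: potency is the fitted concentration of half-maximal effect; 0% = no-compound wells and -100% = no-enzyme wells; nearly all actives have a fitted effect of over 25% in size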
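AmpC (5.3 nM in the dispensed reagent) in 20 mM phosphate pH 7.0 with 0.01% (detergent screen) or 0.0001% Triton X-100 was preincubated with compounds for 15 min at room temperature. Nitrocefin was then added from an 800 uM solution, and hydrolysis was followed at 480 nm.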
SARS PLpro yeast-1: qHTS of Yeast-based Assay for SARS-CoV PLP | S. cerevisiae expressing SARS-CoV PLpro, growth rescue | Potency, µM (doses to about 32.9 µM), without a hit: top-dose activity, positive = growth rescue, hits mostly activators | hit rate 0.19% among 330,000; calls by dose curve; note: potency is the fitted concentration of half-maximal effect; 0% is about no effect; nearly all actives have a fitted effect of over 55% in size
SARS PLpro yeast-2: qHTS of Yeast-based Assay for SARS-CoV PLP: Hit Validation; shares compounds with SARS PLpro yeast-1; calls only; hit rate 19% among 1,000; yeast expressing SARS-CoV PLpro, growth phenotype rescue; call rule not given here
Active calls of the source: *; i = inactive; ? = inconclusive; nt = no result shown; + = active, no number. Unless noted, calls come from the whole dose curve; as a rule, active = well fitted curve in the direction sought with a large enough effect; inconclusive = small, poorly fitted or top-dose-only effect, or another doubt; inactive = no such curve, though single readings can be large; an effect the other way counts as inactive or inconclusive.

SMILES	Giardia FBPA inh	NS1 function inh	AmpC inh no detg	AmpC detergent	SARS PLpro yeast-1	SARS PLpro yeast-2
O=C(Cc1cc(=O)[nH][nH]1)N/N=C/c1c(F)cccc1Cl	-1%	nt	-37%	6%	7%	nt
O=C(CSc1nc(-c2ccco2)cc(C(F)(F)F)n1)Nc1ccccc1C(F)(F)F	-2%	-1%	-9%	-5%	?	i
CCOC(=O)C1CCN(C/C=C/c2ccccc2OC)CC1	-16%	-13%	4%	-5%	5%	nt
CCOC(=O)c1ccccc1NC(=O)CSc1ccc(-c2sc(C)nc2C)nn1	nt	nt	nt	-5%	nt	nt
COc1ccccc1NCC(=O)N/N=C/C=C/c1ccccc1	-24%	?	-27%	-6%	?	i
CCc1ccccc1NC(=S)N(CCCN1CCOCC1)Cc1cccs1	0%	1%	60%	1%	?	i
COCCCNC(=S)N(Cc1ccccc1)Cc1ccccc1	3%	-4%	8%	0%	-8%	nt
CCCCc1ccc(NC(=S)NN2CCOCC2)cc1	18%	25%	50%	?	10µM*	+
CN(C)c1ccc(-c2nc3ccccn3c2/N=C/c2ccc(Br)cc2)cc1	-17%	28%	0%	-1%	nt	i
O=C(CN1C(=O)NC2(CCOc3ccccc32)C1=O)Nc1ccc(F)c(F)c1F (stereo not given)	-4%	-5%	-16%	3%	0%	nt
CC(=O)NCCC(=O)Nc1nc(-c2ccc3ccccc3c2)cs1	2%	-1%	87%	0%	?	i
O=C(N/N=C/c1cnc(N2CCCCC2)s1)c1ccc(Cl)cc1	5%	-4%	-39%	-2%	0%	nt
COc1ccc(/C=N/NC(=O)CN(CCc2ccccc2)S(=O)(=O)c2ccc(NC(C)=O)cc2)cc1OC	4%	13%	20%	-2%	3.5µM*	i
COc1ccc(NC(=O)CSc2nc(O)cc(=O)n2-c2ccccc2OC)cc1	17%	?	-16%	?	1%	nt
O=C(CNC(=O)c1cccc(Br)c1)N/N=C/c1cccs1	3%	-2%	-28%	?	2%	nt
O=C(N/N=C/c1cc2ccccc2nc1Cl)/C(=C/c1cccs1)NC(=O)c1ccccc1	0%	27%	-3%	-7%	?	i
Cc1ccc([N+](=O)[O-])cc1NC(=O)C1CCN(S(C)(=O)=O)CC1	-2%	12%	-26%	?	?	i
COc1ccccc1N(CC(=O)N/N=C/c1c(O)ccc2ccccc12)S(C)(=O)=O	-7%	26%	-29%	-2%	11µM*	+
Cc1cc([N+](=O)[O-])nn1Cc1ccc(C(=O)N/N=C/c2ccc(O)cc2O)cc1	-19%	28%	-27%	?	3.2µM*	?
CC(C)CC(=O)N[C@H](C(=O)N[C@H](C(=O)N[C@@H](CC(C)C)[C@@H](O)CC(=O)N[C@@H](C)C(=O)N[C@@H](CC(C)C)[C@@H](O)CC(=O)O)C(C)C)C(C)C	3%	14%	14%	-16%	-2%	nt
COc1ccc(C(=O)COC(=O)C2CC3CCCC(C2)C3=O)cc1Br (stereo not given)	nt	nt	-16%	-16%	?	i
COc1ccc(-c2cc(=O)c3c(O)cc(OC4OC(COC5OC(C)C(O)C(O)C5O)C(O)C(O)C4O)cc3o2)cc1O (stereo not given)	nt	nt	3%	6%	0%	nt
COc1ccccc1C(=O)COC(=O)CCCN=C1NS(=O)(=O)c2ccccc21	nt	nt	-20%	0%	0%	nt
Cc1occc1-c1nnc(SCC(=O)N2CCCC(C)C2)o1 (stereo not given)	nt	nt	-26%	2%	-1%	nt
CCCC(=O)NC(c1ccc(C)cc1)c1ccc2cccnc2c1O (stereo not given)	?	-144%	-27%	6%	?	+
SMILES	Giardia FBPA inh	NS1 function inh	AmpC inh no detg	AmpC detergent	SARS PLpro yeast-1	SARS PLpro yeast-2
CCCCNC(=O)C1CCN(S(=O)(=O)c2c(C)noc2/C=C\c2ccc(OC)cc2)CC1	4%	0%	9%	?	?	+
Cc1ccc(C)c(NC(=O)CN(C)C(=O)c2ccccc2Cc2ccccc2)c1	nt	nt	20%	0%	4%	nt
COc1c(O)cc2c(=O)oc3c(OC)c(O)cc4c(=O)oc1c2c34	-22%	nt	nt	nt	nt	nt
CC(=O)NC(CC(=O)Nc1ccc(S(=O)(=O)NC2=NCCCCC2)cc1)c1ccccc1 (stereo not given)	nt	nt	-2%	6%	?	i
CC1(C)CC(=O)C(C=NCCN2CCN(C(=S)Nc3ccccc3)CC2)=C(O)C1	1%	-22%	1%	-7%	?	i
O=C(NCc1ccccc1)c1cc[n+](CC(=O)c2cccs2)cc1	-6%	9%	-16%	3%	0%	nt
CSc1nc2ccccc2nc1N(C)S(=O)(=O)c1ccc(C)cc1	?	1%	-32%	12%	-1%	nt
Cc1ccccc1CN1[C@@H](CC2CCCCC2)COCCS1(=O)=O	-8%	-48%	58%	-11%	-21%	nt
O=C(Nc1cc2c(cc1Br)OCCO2)c1ccco1	-1%	-11%	-21%	-2%	4%	nt
CCN(CC)C(=O)c1sc2[nH]c(=S)n(-c3ccccc3)c(=O)c2c1C	?	9%	2%	-7%	6%	nt
COc1cccc(/C=N/NC(=O)c2cc(-c3cccn3C)n[nH]2)c1O	?	26%	-16%	?	7.1µM*	?
NS(=O)(=O)c1cccc(NC(=O)CCSc2ccccc2Cl)c1	0%	0%	-22%	?	?	i
O=C(CN1CCCc2ccccc21)N/N=C/c1c(O)ccc2ccccc12	-8%	12%	-56%	-9%	10µM*	i
O=C(Nc1ccc(Cl)cc1)N(CCCN1CCOCC1)Cc1cccs1	0%	-13%	25%	?	?	i
O=C(O)CCc1ccc(-c2ccc(Cl)cc2)n1-c1cccc(C(F)(F)F)c1	nt	nt	nt	-1%	nt	nt
Cc1nnc(SCc2cc(=O)c3ccccc3[nH]2)s1	nt	nt	nt	-2%	nt	nt
CSc1nc(Nc2cccc(C)c2)c(C#N)c(-c2ccccc2)n1	nt	nt	nt	22%	nt	nt
CCC1(CC)C(=O)N(C)C(=O)NC1=Nc1ccc(OC)cc1	3%	7%	-6%	-3%	1.8µM*	i
Cc1ccc(-c2csc(NC(=S)NC(=O)c3ccco3)n2)cc1	-21%	5%	-15%	-5%	6%	nt

Bioassay records deposited in PubChem by National Center for Advancing Translational Sciences (NCATS).
